Measured values taken from PubChem BioAssay (NCATS).
Values joined by “and” are separate entries in the source; they are usually repeats but may differ in a detail not shown here. Equal values may be shown once. Results filed as inconclusive are left out. A number with no mark means an inactive call. Active and inactive are the calls of the source. Calls come from the whole dose curve; as a rule, active = well fitted activation curve with a large enough effect; inconclusive = small, poorly fitted or top-dose-only effect; inactive = no such curve, though single readings can be large or run the other way. Numbered stars: 1 amine (or outer) side, 2 acyl side, 3 side chain; on linkers, the order of the positions; unused ones are H or OH. Bridge positions count the residues as written; N and C are the ends. Square brackets hold non-standard residues; d marks the D form. Peptide text beside a SMILES is read from it. * marks the point of attachment. pTerphenylCO(4''-OnC5H11) = CCCCCOc1ccc(-c2ccc(-c3ccc(C(=O)*)cc3)cc2)cc1; Orn(4R-OH,5R-OH) = O=C([C@H](C[C@@H](O)[C@@H](O)N[*:3])N[*:1])[*:2]; hTyr(3S-OH,4S-OH) = N[C@H](C(=O)O)[C@H](O)[C@@H](O)c1ccc(O)cc1; Pro(3S-OH,4S-Me) = C[C@H]1CN[C@H](C(=O)O)[C@H]1O; Hyp = O=C(O)[C@@H]1C[C@@H](O)CN1

target: Cellular tumor antigen p53 (Homo sapiens) (UniProt P04637); assay: Primary qHTS for small molecule compounds that upregulate eGFP-tagged delta133p53alpha (in N-terminal) cells. (AID 2060322); details: NCI-H358 eGFP-delta133p53alpha fluorescence, 24 h; activation: active compounds read high; note: nearly all actives have a fitted effect of over 75% in size;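 for activation: series mostly up to about 56 µM; 0% = DMSO vehicle and 100% = reference activator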
Sequence (P04637 whole entry, looked up): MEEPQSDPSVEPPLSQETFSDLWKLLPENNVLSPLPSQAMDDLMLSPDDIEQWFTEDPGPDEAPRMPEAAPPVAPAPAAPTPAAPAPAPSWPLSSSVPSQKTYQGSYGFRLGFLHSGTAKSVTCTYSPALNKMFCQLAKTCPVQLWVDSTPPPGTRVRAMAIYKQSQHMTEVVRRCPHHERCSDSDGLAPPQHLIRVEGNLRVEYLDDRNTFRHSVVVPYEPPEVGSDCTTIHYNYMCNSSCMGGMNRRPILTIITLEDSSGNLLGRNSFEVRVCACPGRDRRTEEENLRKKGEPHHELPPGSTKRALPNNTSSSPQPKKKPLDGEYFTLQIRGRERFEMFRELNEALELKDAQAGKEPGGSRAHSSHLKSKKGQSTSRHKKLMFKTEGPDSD
Method in brief: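 NCI-H358 cells pre-induced 24 h with 10 ng/ml doxycycline to express N-terminal eGFP-delta133p53alpha, then dosed 24 h at 37C without doxycycline; fixed, Hoechst-stained, GFP intensity by laser scanning cytometry, normalized to DMSO (0%) and 57.5 uM 5-azacytidine (100%).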
Potency is the fitted concentration of half-maximal effect.

| SMILES | activation | Potency |
| --- | --- | --- |
| CC[C@H]1OC(=O)[C@H](C)[C@@H](O[C@H]2C[C@@](C)(OC)[C@@H](O)[C@H](C)O2)[C@H](C)[C@@H](O[C@@H]2O[C@H](C)C[C@H](N(C)C)[C@H]2O)[C@@](C)(O)C[C@@H](C)[C@@H]2N[C@@H](COCCOC)OC([C@H]2C)[C@]1(C)O | 7.16% | – |
| CNc1ccc([N+](=O)[O-])cc1-n1cnc(-c2ccc(C(F)(F)F)cc2)c1 | 5.25% | – |
| C[C@@H](O)[C@H](NC(=O)c1ccc(C#Cc2ccc(CN3CCOCC3)cc2)cc1)C(=O)NO | -6.68% | – |
| CN(C)c1ccnc2sc3c(=O)n(N4CCCCCC4)cnc3c12 | -18.1% | – |
| O=S(=O)(NC1CCC(c2cc(F)ccc2F)(S(=O)(=O)c2ccc(Cl)cc2)CC1)C(F)(F)F (configuration not stated) | -16.2% | – |
| C[C@@H]1C(=O)O[C@H]2[C@@H](O)C34[C@H]5C[C@@H](C(C)(C)C)C36[C@@H](OC(=O)[C@@H]6O)O[C@@]4(C(=O)O5)[C@@]12O (some centres not stated) | 5.25% | – |
| CN(C)c1nc(Cc2ccc(NC(=O)c3ccc4ccccc4c3)cc2)nc(Cl)c1CC(=O)O | -3.03% and -7.64% | – |
| CC(=O)SCC(=O)c1ccc(NS(=O)(=O)c2ccc(OCCCN(C)C)cc2)nc1 | 10% | – |
| C=CC(C)(O)CC[C@@H]1[C@@]2(C)CCCC(C)(C)C2CC[C@@]1(C)O (some centres not stated) | 1.91% | – |
| O=[N+]([O-])c1cc(Cl)ccc1S(=O)(=O)N1CCN(Cc2ccccc2)CC1 | 0.955% | – |
| CCN1CCN(Cc2ccc(NC(=O)c3ccc(C)c(Oc4ncnc5[nH]c(C)cc45)c3)cc2C(F)(F)F)CC1 | – | 23.9 µM (active) |
| CC(C)(C)C1CCN(C(=O)n2ncc(C(O)(c3ccccc3)c3ccccc3)n2)CC1 | 6.21% | – |
| CCC(C)c1ccc(NC(=O)Cn2cnc3c2c(=O)n(C)c(=O)n3C)cc1 (configuration not stated) | 11.5% | – |
| Cc1nc(C#Cc2ccnc(Cl)c2)c(C)n1-c1ccc(F)cc1 | -12.9% | – |
| Cc1ccc(-c2c(-c3nn(C)c4ncnc(N5CCC(N6CCCCC6)C5)c34)cnn2C)cc1 (configuration not stated) | 2.39% | – |
| CCCCCOc1ccc(-c2ccc(-c3ccc(C(=O)N[C@H]4C[C@@H](O)[C@@H](O)NC(=O)[C@@H]5[C@@H](O)[C@@H](C)CN5C(=O)[C@H]([C@@H](C)O)NC(=O)[C@H]([C@H](O)[C@@H](O)c5ccc(O)cc5)NC(=O)[C@@H]5C[C@@H](O)CN5C(=O)[C@H]([C@@H](C)O)NC4=O)cc3)cc2)cc1 ({pTerphenylCO(4''-OnC5H11)}-[Orn(4R-OH,5R-OH)]T[Hyp][hTyr(3S-OH,4S-OH)]T[Pro(3S-OH,4S-Me)]; lactam 1-C) | 22.9% | – |
| CCOC(=O)c1ccc(N(C)c2csc(-c3ccccc3)n2)cc1 | 0% | – |
| O=C(Nc1ccc(N2CCC(C(=O)N3CCOCC3)CC2)cc1)c1cnc(Oc2ccccc2)nc1 | -2.39% | – |
| CNc1cc(OC)c(C(=O)N[C@@H]2CCN(Cc3ccccc3)[C@@H]2C)cc1Cl | 12.4% | – |
| COc1cc(Br)c(S(=O)(=O)Nc2ccc(C(F)(F)F)c(O[C@@H]3CCN(C)C3)c2)cc1OC | 12.4% | – |
| Cc1cc(-c2nc(-c3ccc(OC(F)(F)F)cc3)no2)nn1Cc1ccnc(N2CCN(C3CC3)CC2)c1 | -0.955% | – |
| NCc1c[nH]c(=S)n1C1CCc2c(F)cc(F)cc2C1 (configuration not stated) | -0.477% | – |
| CCC(C)n1cc(C)c2c(C(=O)NCc3c(C)cc(C)[nH]c3=O)cc(-c3ccc(N4CCNCC4)nc3)cc21 (configuration not stated) | -3.34% | – |
| CC(C)(N)c1ncc(-c2ccc(OC(F)(F)F)cc2)[nH]1 | -2.86% | – |
| CO[C@@H]1[C@@H](O[C@H]2O[C@@H](C)[C@H](O[C@@H]3C[C@](C)(O)[C@H](O)[C@@H](C)O3)[C@@H](N(C)C)[C@@H]2O)[C@@H](CC=O)C[C@@H](C)[C@@H](O[C@H]2CC[C@H](N(C)C)[C@H](C)O2)/C=C/C=C/C[C@@H](C)OC(=O)C[C@H]1O | -1.43% | – |
| COc1ccc(-c2nc(-c3cc(C(F)(F)F)cc(C(F)(F)F)c3)n(Cc3ccc(C(N)=O)cc3)c2-c2ccc(OC)cc2)cc1 | -11% | – |
| Cc1ccc(COC(=O)N2CC[C@@H](CNc3ncccn3)[C@@H](F)C2)cc1 | 1.91% | – |
